{
  "source": "paper PMC5540273",
  "about": "(PLoS ONE, 2017);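 also: KINOMEscan kinase panel screen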",
  "data": [
    {"system": "WEE1", "details": "concentration: 1 μM, replicates: in singlicate; n = 1", "units": {"%Inh": "%"}, "values": [
      {"smiles": "Clc1ccc(-c2cc(-c3c[nH]nc3-c3ccccn3)ccn2)cc1", "note": "[GW681251]", "%Inh": 18},
      {"smiles": "Fc1ccc(Nc2nccc(-c3c(-c4ccc(Cl)cc4)nn4ncccc34)n2)cc1F", "note": "[GW829058]", "%Inh": 10},
      {"smiles": "CS(=O)(=O)CCNCc1ccc(-c2ccc3ncnc(Nc4ccc(OCc5ccccc5)c(Cl)c4)c3c2)o1.Cl", "note": "[GW574783]", "%Inh": 12},
      {"smiles": "CN1c2ccc(-c3ccc(C(=O)NCCO)cc3)cc2-c2[nH]ncc2S1(=O)=O", "%Inh": 0},
      {"smiles": "CCc1nc(-c2cccc(N(C)S(=O)(=O)c3ccccc3)c2)c(-c2ccnc(Nc3ccc(N4CCN(C(C)=O)CC4)nc3)n2)s1", "note": "[GSK1645895]", "%Inh": 0},
      {"smiles": "Oc1ccc2ncnc(Nc3ccc(OCc4ccccc4)cc3)c2c1", "note": "[GI262866]", "%Inh": 0},
      {"smiles": "Cc1ccc(NC(=O)c2cccc(C#N)c2)cc1-c1ccc(C(=O)Nc2ccncc2)cc1", "note": "[GSK1398463]", "%Inh": 0},
      {"smiles": "CC(C)(C)OC(=O)NC1CCCN(c2cc(-c3ccc4c(N)n[nH]c4c3)nc(N)n2)C1", "note": "(stereo not drawn) [GSK2286096]", "%Inh": 17},
      {"smiles": "COc1ccc(Nc2nccc(N3CCC(NC(=O)Nc4ccc5c(c4)OCO5)C3)n2)cc1", "note": "(stereo not drawn) [GSK1379745]", "%Inh": 12},
      {"smiles": "COc1ccc(NC(=O)Nc2ccc(C)c(-c3ccc(C(=O)Nc4ccncc4)cc3)c2)cc1", "note": "[GSK1398475]", "%Inh": 34},
      {"smiles": "Cn1ccc2ncnc(Oc3ccc(NC(=O)Nc4cccnc4)c(Cl)c3)c21", "%Inh": 0},
      {"smiles": "Fc1cccc(COc2ccc(Nc3ncnc4cc[nH]c34)cc2Cl)c1", "%Inh": 12}
    ]}
  ]
}
